“And” between values parts separate entries of the source, which are not always exact repeats. Identical values can stand only once. The source holds several records for some structures; these can differ, active in one and inactive in another. The source made the active and inactive calls. Where a call stands in place of a potency, no number is given. Unless noted, calls follow the shape of the dose curve; as a rule, active = well fitted curve in the direction sought with a large enough effect in the repeat runs; inconclusive = weak or mixed curves; inactive = no such curve, though single readings can be large; an effect the other way counts as inactive or inconclusive.
How the values were obtained:
[1] = qHTS assay to identify small molecule antagonists of the thyroid receptor (TR) signaling pathway (AID 743065); also: nearly all actives have a fitted effect of over 55% in size; also: potency is read from the fitted curve at half-maximal effect
Outline: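 Antagonism measured as loss of luciferase signal in GH3 cells stably carrying a TRE-luciferase reporter, co-treated with compound and T3 (1 nM final) for 23.5 h at 37 C. Viability was read in the same well by CellTiter-Fluor.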

[2] = tested on: thyroid hormone receptor (rat, GH3 cells); experiment: qHTS assay to identify small molecule agonists of the thyroid receptor (TR) signaling pathway (AID 743066; calls by dose curve)
[3] = target: Estrogen receptor (Homo sapiens) (UniProt P03372); experiment: qHTS assay to identify small molecule antagonists of the estrogen receptor alpha (ER-alpha) signaling pathway (AID 743069; active = well fitted curve in the direction sought with a large enough effect in the signal ratio in the repeat runs, not every such curve was filed as active; inconclusive = weak or mixed curves, or effect the other way; inactive = no such curve, though single readings can be large or run the other way; the % refers to the signal ratio; also: potency is read from the fitted curve at half-maximal effect)
Sequence of Estrogen receptor (Homo sapiens) (P03372 whole entry, looked up): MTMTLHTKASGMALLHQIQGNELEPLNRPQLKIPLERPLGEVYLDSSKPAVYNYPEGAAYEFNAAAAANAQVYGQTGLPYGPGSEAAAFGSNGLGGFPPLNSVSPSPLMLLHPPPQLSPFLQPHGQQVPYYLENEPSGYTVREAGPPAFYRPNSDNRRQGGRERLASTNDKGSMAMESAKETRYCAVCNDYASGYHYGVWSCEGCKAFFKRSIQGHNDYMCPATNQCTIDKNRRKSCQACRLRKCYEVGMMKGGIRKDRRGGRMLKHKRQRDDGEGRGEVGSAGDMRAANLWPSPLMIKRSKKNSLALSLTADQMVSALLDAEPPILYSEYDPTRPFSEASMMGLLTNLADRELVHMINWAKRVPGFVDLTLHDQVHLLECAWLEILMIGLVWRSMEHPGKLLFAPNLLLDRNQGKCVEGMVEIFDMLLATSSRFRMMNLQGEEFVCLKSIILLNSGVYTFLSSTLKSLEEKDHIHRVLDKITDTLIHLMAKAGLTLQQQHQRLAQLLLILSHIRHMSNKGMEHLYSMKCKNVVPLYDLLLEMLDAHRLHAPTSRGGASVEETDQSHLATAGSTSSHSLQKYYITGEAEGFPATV
Outline: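 Compound effects are measured against 17beta-estradiol stimulation in HEK293 cells with a UAS-controlled beta-lactamase reporter for ER-alpha. Exposure lasts 18 hr at 37C; LiveBLAzer B/G FRET substrate follows for 2 hr at room temperature.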

[4] = qHTS assay to identify small molecule antagonists of the estrogen receptor alpha (ER-alpha) signaling pathway - cell viability counter screen (AID 743074; calls by dose curve;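 also: HEK293 cells carrying ER-alpha-UAS-bla reporter stimulated with 17beta-estradiol; nearly all actives have a fitted effect of over 45% in size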)
[5] = target: Estrogen receptor (Homo sapiens) (UniProt P03372); experiment: qHTS assay to identify small molecule agonists of the estrogen receptor alpha (ER-alpha) signaling pathway (AID 743075; calls by dose curve)
[6] = target: Estrogen receptor (Homo sapiens) (UniProt P03372); experiment: qHTS assay to identify small molecule agonists of the estrogen receptor alpha (ER-alpha) signaling pathway using the BG1 cell line (AID 743079); conditions: BG1Luc4E2 cells, ERE-luciferase agonist, 22 h; activation: at 70.3 µM (top of the series); also: nearly all actives have a fitted effect of over 20% in size
[7] = qHTS assay to identify small molecule antagonists of the estrogen receptor alpha (ER-alpha) signaling pathway using the BG1 cell line (AID 743080; calls by dose curve;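 also: BG1 cells stimulated with 17beta-estradiol alongside compound; nearly all actives have a fitted effect of over 25% in size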; also: potency is read from the fitted curve at half-maximal effect); conditions: BG1Luc4E2 ERE-luciferase antagonist mode, luminescence; activity change, negative = inhibition: at 70.3 µM (top of the series)
Outline: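 BG1-Luc-4E2 cells (endogenous full-length ER-alpha, 4xERE luciferase) hormone-starved 5 days in charcoal-stripped FBS, plated 4,000/well for 24 h, then compound plus 17beta-estradiol for 21.5 h at 37 C; ONE-Glo luminescence read.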

[8] = qHTS assay to identify small molecule antagonists of the estrogen receptor alpha (ER-alpha) signaling pathway using the BG1 cell line - cell viability counter screen (AID 743081);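 also: compound given together with 17beta-estradiol as the ER stimulus; nearly all actives have a fitted effect of over 45% in size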
Aromatase (Homo sapiens) = Aromatase (Homo sapiens) (UniProt P11511); experiment: qHTS assay to identify aromatase inhibitors (AID 743083); also: nearly all actives have a fitted effect of over 55% in size
Sequence of Aromatase (Homo sapiens) (P11511 whole entry, looked up): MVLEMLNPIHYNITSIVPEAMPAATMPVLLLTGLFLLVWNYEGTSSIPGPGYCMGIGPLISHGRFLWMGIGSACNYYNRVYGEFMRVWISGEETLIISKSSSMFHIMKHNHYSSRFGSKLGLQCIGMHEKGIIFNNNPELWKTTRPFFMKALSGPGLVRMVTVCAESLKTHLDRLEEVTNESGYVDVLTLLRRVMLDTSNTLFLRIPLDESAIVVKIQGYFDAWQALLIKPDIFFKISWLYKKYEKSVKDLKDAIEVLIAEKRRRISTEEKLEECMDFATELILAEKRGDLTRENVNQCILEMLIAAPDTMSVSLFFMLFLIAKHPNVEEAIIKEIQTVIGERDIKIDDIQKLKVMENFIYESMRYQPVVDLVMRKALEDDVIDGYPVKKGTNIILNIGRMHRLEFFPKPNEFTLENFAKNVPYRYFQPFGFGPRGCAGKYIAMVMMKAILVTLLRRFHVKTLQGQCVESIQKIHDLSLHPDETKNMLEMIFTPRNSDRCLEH

[9] = qHTS assay to identify aromatase inhibitors - cell viability counter screen (AID 743084);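 also: cells stimulated with testosterone during compound exposure; nearly all actives have a fitted effect of over 55% in size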
[10] = target: Aryl hydrocarbon receptor (Homo sapiens) (UniProt P35869); experiment: qHTS assay to identify small molecule that activate the aryl hydrocarbon receptor (AhR) signaling pathway (AID 743085);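 also: HG2L7.5c1 human HepG2 liver cells with stably integrated DRE-driven firefly reporter; nearly all actives have a fitted effect of over 15% in size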
Sequence of Aryl hydrocarbon receptor (Homo sapiens) (P35869 whole entry, looked up): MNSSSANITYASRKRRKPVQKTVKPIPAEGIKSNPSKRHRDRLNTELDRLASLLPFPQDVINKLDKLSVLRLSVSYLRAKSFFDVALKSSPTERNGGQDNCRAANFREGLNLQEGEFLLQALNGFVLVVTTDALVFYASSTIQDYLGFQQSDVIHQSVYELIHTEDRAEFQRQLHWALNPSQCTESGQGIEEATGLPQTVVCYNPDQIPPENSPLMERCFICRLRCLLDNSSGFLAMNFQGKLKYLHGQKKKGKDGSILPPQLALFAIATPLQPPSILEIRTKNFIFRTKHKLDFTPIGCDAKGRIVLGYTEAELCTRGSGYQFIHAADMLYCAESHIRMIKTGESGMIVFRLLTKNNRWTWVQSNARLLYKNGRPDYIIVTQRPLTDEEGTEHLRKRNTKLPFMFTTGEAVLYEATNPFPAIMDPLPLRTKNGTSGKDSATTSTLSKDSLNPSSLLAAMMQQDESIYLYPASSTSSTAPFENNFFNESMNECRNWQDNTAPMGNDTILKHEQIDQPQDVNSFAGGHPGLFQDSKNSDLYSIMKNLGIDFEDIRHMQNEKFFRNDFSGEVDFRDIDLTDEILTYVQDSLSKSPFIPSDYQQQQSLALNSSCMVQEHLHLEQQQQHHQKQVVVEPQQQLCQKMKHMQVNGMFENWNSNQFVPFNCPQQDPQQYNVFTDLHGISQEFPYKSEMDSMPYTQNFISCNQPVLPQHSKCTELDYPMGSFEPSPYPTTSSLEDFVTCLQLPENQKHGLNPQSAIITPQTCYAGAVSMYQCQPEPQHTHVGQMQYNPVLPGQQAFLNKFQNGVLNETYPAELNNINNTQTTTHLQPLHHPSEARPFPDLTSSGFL
Outline: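 Luminescence (ONE-Glo) from a dioxin-responsive-element luciferase reporter in HG2L7.5c1 HepG2 cells after 24 hr compound exposure at 37C; viability measured by CellTiter-Fluor fluorescence beforehand.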

[11] = qHTS assay to identify small molecule that activate the aryl hydrocarbon receptor (AhR) signaling pathway - cell viability counter screen (AID 743086);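 also: HepG2 liver cells carrying the AhR DRE luciferase reporter; nearly all actives have a fitted effect of over 45% in size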
Outline: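 Cytotoxicity counter screen: CellTiter-Fluor signal (30 min, 37 C) in 4000 HepG2 cells/well carrying the DRE-luciferase reporter, following 24 h compound exposure at 37 C.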

[12] = target: Peroxisome proliferator-activated receptor gamma (Homo sapiens) (UniProt P37231); experiment: qHTS assay to identify small molecule agonists of the peroxisome proliferator-activated receptor gamma (PPARg) signaling pathway (AID 743094; active = well fitted activation curve with a large enough effect in the signal ratio in the repeat runs, not every such curve was filed as active; inconclusive = weak or mixed curves, or effect the other way; inactive = no such curve, though single readings can be large or run the other way; the % refers to the signal ratio)
Sequence of Peroxisome proliferator-activated receptor gamma (Homo sapiens) (P37231 whole entry, looked up): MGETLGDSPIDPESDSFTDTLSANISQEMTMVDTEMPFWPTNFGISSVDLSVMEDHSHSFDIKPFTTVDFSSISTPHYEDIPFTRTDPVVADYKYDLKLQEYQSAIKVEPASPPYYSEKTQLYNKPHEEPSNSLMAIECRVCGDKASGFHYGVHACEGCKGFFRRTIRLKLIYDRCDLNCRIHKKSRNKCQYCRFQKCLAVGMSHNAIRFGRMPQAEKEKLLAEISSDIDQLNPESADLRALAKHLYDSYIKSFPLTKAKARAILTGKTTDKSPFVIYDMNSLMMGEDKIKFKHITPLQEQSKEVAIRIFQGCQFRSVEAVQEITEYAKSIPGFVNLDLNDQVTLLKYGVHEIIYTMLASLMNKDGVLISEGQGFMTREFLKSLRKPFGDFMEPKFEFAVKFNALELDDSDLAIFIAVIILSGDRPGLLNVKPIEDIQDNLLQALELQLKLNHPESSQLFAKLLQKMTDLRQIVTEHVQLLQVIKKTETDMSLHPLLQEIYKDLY
Outline: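 Beta-lactamase FRET fluorescence was the read-out after a 1 h room-temperature substrate step, following 17 h compound treatment at 37C of HEK293H cells expressing a UAS-driven bla reporter responsive to PPARg.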

[13] = qHTS assay to identify small molecule antagonists of the peroxisome proliferator-activated receptor gamma (PPARg) signaling pathway - cell viability counter screen (AID 743194); also: nearly all actives have a fitted effect of over 55% in size; also: potency is read from the fitted curve at half-maximal effect
Outline: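 Viability was measured as CellTiter-Glo luminescence in GeneBLAzer PPARg UAS-bla HEK293H cells. These cells had been exposed 17 h at 37 C to compounds together with rosiglitazone at 50 nM final, with the beta-lactamase readout taken in the same wells.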

[14] = qHTS assay for small molecule agonists of the antioxidant response element (ARE) signaling pathway - cell viability counter screen (AID 743203; calls by dose curve; also: nearly all actives have a fitted effect of over 55% in size; also: potency is read from the fitted curve at half-maximal effect)
Outline: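 HepG2 cells carrying ARE-driven beta-lactamase; 2,000 cells/well; 5 hrs plating; compound pinned from DMSO; 16 hrs 37C/5% CO2; CellTiter-Glo added; 30 min RT; luminescence.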

[15] = qHTS assay for small molecule activators of the heat shock response signaling pathway - cell viability counter screen (AID 743209); also: nearly all actives have a fitted effect of over 50% in size
Outline: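 Luminescence from CellTiter-Glo, added after the beta-lactamase FRET read, gave the viability signal. Cells were HSE-bla HeLa treated with DMSO-dissolved compounds for 5 h at 37 C following overnight plating.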

[16] = qHTS assay for small molecule activators of the heat shock response signaling pathway (AID 743210; active = well fitted activation curve with a large enough effect in the signal ratio in the repeat runs, with a control signal flat, not every such curve was filed as active; inconclusive = weak or mixed curves; the % refers to the signal ratio;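 also: HeLa cells with beta-lactamase reporter driven by heat shock elements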)
Outline: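 In HSE-bla HeLa cells, 5 h compound incubation (37 C) precedes addition of LiveBLAzer B/G substrate; after 2.5 h at room temperature, fluorescence intensity indicates reporter induction.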

[17] = target: Peroxisome proliferator-activated receptor gamma (Homo sapiens) (UniProt P37231); experiment: qHTS assay to identify small molecule antagonists of the peroxisome proliferator-activated receptor gamma (PPARg) signaling pathway (AID 743191; calls by dose curve; also: nearly all actives have a fitted effect of over 30% in size)
Outline: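 Beta-lactamase reporter under UAS control in HEK293H PPARg-bla cells; compound treatment 17 h at 37C. Read-out: fluorescence intensity after 1 h room-temperature incubation with LiveBLAzer B/G FRET substrate.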

[18] = qHTS assay to identify small molecule agonists of the peroxisome proliferator-activated receptor delta (PPARd) signaling pathway - cell viability counter screen (AID 743211); also: nearly all actives have a fitted effect of over 55% in size; also: potency is read from the fitted curve at half-maximal effect
Outline: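 Viability was measured as CellTiter-Glo luminescence (30 min, room temperature) in the same wells as the beta-lactamase readout. GeneBLAzer PPARd UAS-bla HEK293H cells received compound after 5 h plating and were incubated 17 h at 37 C.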

[19] = qHTS assay for small molecule agonists of the antioxidant response element (ARE) signaling pathway (AID 743202; active = well fitted activation curve with a large enough effect in the signal ratio in the repeat runs, not every such curve was filed as active; inconclusive = weak or mixed curves, or effect the other way; inactive = no such curve, though single readings can be large or run the other way; the % refers to the signal ratio)
Outline: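 An ARE-responsive beta-lactamase gene stably integrated in HepG2 cells serves as reporter. After 5 h plating and 16 h compound incubation at 37 C, fluorescence of the B/G FRET substrate was measured.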

Compound: CC(C)N=C(N)/N=C(\N)Nc1ccc(Cl)cc1
- Potency [1]: 2.54 µM (active)
- Potency [2]: inactive
- Potency [3]: inactive
- Potency [4]: inactive
- Potency [5]: inactive
- Potency [6]: inactive
- Potency [7]: inactive
- Potency [8]: inactive
- Potency (Aromatase (Homo sapiens)): inactive
- Potency [9]: inactive
- Potency [10]: inactive
- Potency [11]: inactive
- Potency [12]: inactive
- Potency [13]: inactive
- Potency [14]: inactive
- Potency [15]: inactive
- Potency [16]: inactive

Compound: COC(=O)CC(C)CCC=C(C)C (stereo not given)
- Potency [1]: inactive
- Potency [2]: inactive
- Potency [3]: inactive
- Potency [4]: inactive
- Potency [5]: inactive
- Potency [6]: inactive
- Potency [7]: inactive
- Potency [8]: inactive
- Potency (Aromatase (Homo sapiens)): inactive
- Potency [9]: inactive
- Potency [10]: inactive
- Potency [11]: inactive
- Potency [12]: inactive
- Potency [17]: inactive
- Potency [13]: inactive
- Potency [14]: inactive
- Potency [18]: inactive

Compound: CC1CCCNC1 (stereo not given)
- Potency [1]: inactive
- Potency [2]: inactive
- Potency [3]: inactive
- Potency [4]: inactive
- Potency [5]: inactive
- Potency [6]: inactive
- Potency [7]: inactive
- Potency [8]: inactive
- Potency (Aromatase (Homo sapiens)): inactive
- Potency [9]: inactive
- Potency [10]: inactive
- Potency [11]: inactive
- Potency [12]: inactive
- Potency [17]: inactive
- Potency [13]: inactive
- Potency [19]: inactive
- Potency [14]: inactive

Compound: CCC(=O)OCCc1ccccc1
- Potency [1]: inactive
- Potency [2]: inactive
- Potency [3]: inactive
- Potency [4]: inactive
- Potency [5]: inactive
- Potency [6]: inactive
- Potency [7]: inactive
- Potency [8]: inactive
- Potency [9]: inactive
- Potency [10]: inactive
- Potency [11]: inactive
- Potency [12]: inactive
- Potency [17]: inactive
- Potency [13]: inactive
- Potency [14]: inactive

Compound: CC(COC(=O)c1ccccc1)OC(=O)c1ccccc1 (stereo not given)
- Potency [1]: inactive
- Potency [2]: inactive
- Potency [3]: inactive
- Potency [4]: inactive
- Potency [5]: inactive
- Potency [7]: inactive
- Potency [8]: inactive
- Potency (Aromatase (Homo sapiens)): inactive
- Potency [9]: inactive
- Potency [10]: inactive
- Potency [11]: inactive
- Potency [12]: inactive
- Potency [13]: inactive
- Potency [14]: inactive
- Potency [15]: inactive
- Potency [16]: inactive
- Potency [18]: inactive

Compound: CCOC(=O)N1CCC(=C2c3ccc(Cl)cc3CCc3cccnc32)CC1
- Potency [1]: 11.9 µM (active) and 9.69 µM (active)
- Potency [2]: inactive
- Potency [3]: 26.8 µM [inconclusive] (active)
- Potency [4]: inactive
- Potency [5]: inactive
- Potency [7]: inactive and 61.1 µM (active)
- Potency [8]: inactive
- Potency [9]: inactive
- Potency [13]: 49 µM (active) and 26.6 µM (active)
- Potency [14]: 30.6 µM (active)
- Potency [15]: inactive
- Potency [18]: 27.5 µM (active) and 29.8 µM (active)

Compound: NC(=O)c1ccccc1N
- Potency [1]: inactive
- Potency [2]: inactive
- Potency [3]: inactive
- Potency [4]: inactive
- Potency [5]: inactive
- Potency [6]: inactive
- Potency [7]: inactive
- Potency [8]: inactive
- Potency (Aromatase (Homo sapiens)): inactive
- Potency [9]: inactive
- Potency [10]: inactive
- Potency [11]: inactive
- Potency [12]: inactive
- Potency [17]: inactive
- Potency [13]: inactive
- Potency [19]: inactive
- Potency [14]: inactive
- Potency [15]: inactive
- Potency [16]: inactive
- Potency [18]: inactive
